Screening results from PubChem.
The list is not random: actives were taken first. Their share in the collection is about 6.8%.
DPM-DC inhibit = S. pneumoniae DPM-DC inhibition. purified DPM-DC, PK/LDH coupled NADH fluorescence. calls only at 10 µM. 0.49% of 65,000 active;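 active = the 320 compounds with the highest percent inhibition in the single-dose primary screen, excluding strongly autofluorescent ones, cut at about 32% in these data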;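 also: kinetic rate of NADH fluorescence loss reporting ADP formed by the decarboxylase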
PMK inhibit = inhibitors of Streptococcus pneumoniae phosphomevalonate kinase. purified PMK, PK/LDH-coupled NADH absorbance 340 nm. inhibition, % at 10 µM. 0.49% of 65,000 active;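 active = top-ranked compounds by inhibition in the single 10 µM screen, taking a fixed number of the strongest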;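 also: 0% = full reaction with DMSO carrier and 100% = background rate without enzyme reaction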
Abs 340nm = compounds absorbing at 340 nm; compound absorbance at 340 nm, fold over control; fold change at 10 µM; 65,000 tested, under 10 active;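 active = at 10 µM dose, initial 340 nm absorbance at least 2 fold that of control wells; inactive = change under 2 fold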;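 also: initial absorbance extrapolated from kinetic A340 decline of NADH oxidation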
NADH enzymes = inhibition of NAD/NADH coupling enzymes, library profiling. AID 774. 0.02% of 65,000 active. IC50, µM (doses to about 10 µM), inactives show top-dose inhibition. coupled PK/LDH NADH assays, four targets;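 active = single-dose screening hits from any of four coupled enzyme assays that gave an IC50 when retested across doses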;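 also: the DPM-DC format reads NADH fluorescence rather than 340 nm absorbance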
Autofluor 339 = intrinsic fluorescence of library compounds, ex339/em460 – biochemical, MLSMR library, data from DPM-DC assay, artefact control, profiling panel; fluorescence fold increase at 10 µM; 5.5% of 65,000 active; compound autofluorescence, ex339/em460 nm, NADH buffer; stronger effect = higher value; 1 = no-compound wells, NADH background; AID 709;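 active = at 10 µM, mean starting fluorescence two-fold or more over control wells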;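 also: signal is the first read of a kinetic run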
MK inhibit = blocks S. pneumoniae mevalonate kinase; purified MK, PK/LDH-coupled NADH absorbance 340 nm; inhibition, % at 10 µM; 0.48% of 65,000 active; AID 555;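 active = ranked among the strongest by inhibition in the single 10 µM screen, a fixed top-ranked set picked for dose follow-up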
Numbers without * were called inactive; i = inactive; · = no result given; + = active, no number.

SMILES	DPM-DC inhibit	PMK inhibit	Abs 340nm	NADH enzymes	Autofluor 339	MK inhibit
COC(=O)C1=C(C)NC2=C(C(=O)CCC2)C1c1ccccn1 (centres undefined)	·	5	1.1	5%	2.1*	4
Cc1nc2c(C(=O)N3CCN(c4ccccn4)CC3)cnn2c(C)c1Cc1cccc(Cl)c1	i	11	1	4%	1.3	0
C=CCn1cnc2c(c1=O)c1nc3ccccc3nc1n2/N=C/c1cc(OC)c(OC)c(OC)c1	i	17	1.2	9%	1	11
Cc1ccccc1CS(=O)(=O)CCC(=O)N1CCN(c2ccc(N3CCOCC3)nn2)CC1	·	14	0.98	5%	3.4*	2
COCC(=O)N(C)c1nnc(-c2cnc(C)cn2)s1	i	32*	1	15%	1.6	0
COC(=O)c1cc(Br)c(=O)n(Cc2ccc(C(=O)O)cc2)c1	i	9	1	4%	1.1	4
Cc1cc(C)n(C(CC(=O)N2CCc3ccccc3C2)C(=O)O)n1 (centres undefined)	i	7	1	4%	1.1	6
Cc1cc(NC(=O)CSc2nc3c(c(-c4cccnc4)c2C#N)CCC3)no1	i	6	1	1%	1	2
N#Cc1nc(-c2ccc(OCc3ccccc3)cc2)oc1NCCN1CCOCC1	·	0	1.1	4%	3.9*	7
CC1=C(C(=O)OCC2CCCO2)C(c2ccncc2)C2=C(CCCC2=O)N1 (centres undefined)	+	6	1.1	18%	1.4	2
COC(=O)C1=C(C)NC(C)=C(C(=O)OC)C1c1cc2cc(C)ccc2[nH]c1=O	i	7	1	4%	2.7*	9
CCOC(=O)Nc1ccc2c(C)cc(=O)oc2c1	·	5	1.2	9%	3.7*	12
CCOc1ccc(NC(=O)CSc2nnc(Cn3c(=O)sc4ccccc43)n2C)cc1	i	7	1	5%	0.99	3
CCC1CC2(C)NC(=O)c3c(sc4c3CC(C)(C)OC4)N2C1=O (centres undefined)	·	3	1	4%	2.3*	5
CC(=O)OCCNC(=O)c1cc2ccccc2oc1=O	i	3	1.1	7%	1.5	6
O=C(Nc1ccc(N2CCOCC2)cc1)C1CC1	i	0	0.99	2%	1	5
COCCn1c(=N)c(C(=O)NCCc2ccc(OC)cc2)cc2c(=O)n3cccc(C)c3nc21	i	8	1.1	10%	2.7*	9
Cc1cccc(N=c2oc3cc(O)ccc3cc2C(N)=O)c1	i	0	1.1	8%	3.7*	6
O=c1oc2c(CN3CCOCC3)c(O)ccc2c2c1CCC2	·	6	1.1	7%	3.6*	8
Cn1c(=O)oc2cc(S(=O)(=O)N3CCN(c4cccc(Cl)c4)CC3)ccc21	i	7	1.1	4%	1.1	5
C=CCn1c(N)c(C(=O)OC(C)CC)c2nc3ccccc3nc21 (centres undefined)	·	16	1.1	8%	2.1*	0
COC(=O)c1[nH]c2cccc(OC)c2c1NC(=O)CN1CCOCC1	i	0	1.1	3%	2.9*	2
CCn1[nH]c(=O)c(=Nc2c(C)n(C)n(-c3ccccc3)c2=O)cc1-c1ccc(Cl)cc1	i	11	1	4%	1.1	0
CC(=O)c1cccc(S(=O)(=O)N(Cc2cc3cc4c(cc3[nH]c2=O)OCCO4)CC2CCCO2)c1 (centres undefined)	i	12	1.1	8%	1.4	3
N#Cc1nc(-c2ccc(F)cc2)oc1NCc1cccc2c1OCO2	i	0	1.1	3%	1.7	10
SMILES	DPM-DC inhibit	PMK inhibit	Abs 340nm	NADH enzymes	Autofluor 339	MK inhibit
CCOC(=O)N1CCN(C(=O)c2cnn3c(C)c(Cc4ccc(C)cc4)c(C)nc23)CC1	·	15	1	9%	4.1*	3
O=C(Nc1ccc(-c2nnc(-c3ccccc3)o2)cc1)C(F)(F)F	i	0	1.1	7%	1.7	4
CCN(Cc1cc2cc(OC)ccc2[nH]c1=O)C(=O)c1ccncc1	i	9	1	5%	1.8	3
CCC(c1nnc(SCC(=O)NCCc2ccc(Cl)cc2Cl)o1)N(C)C (centres undefined)	i	12	1	6%	1.1	4
COc1cccc(N2CCN(c3c4c(nc5ncnn35)CCC4)CC2)c1	i	3	0.98	4%	0.94	8
COc1ccc2c(c1)c1ncn(CCN3CCCC3)c(=O)c1n2C	·	10	1.1	10%	3.7*	9
CCCn1c(C)cc(=O)c2cc(NC(=O)c3cnccn3)ccc21	i	13	1	4%	1.1	0
